# Activity calls are given as the source filed them.
# What was measured:
# [1] = small molecules captured by biotinylated probe aFSTL3 – biochemical, small-molecule microarray, fluorescence 635/667, stem cell growth factor project, primary screen (AID 1064); settings: higher = more signal;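 further: measures binding of the biotinylated anti-FSTL3 antibody to printed compounds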
# [2] = binders from COS7 lysate, DM2A8 probe, primary screen, torsin A project, cell lysate, small-molecule microarray, fluorescence 635/667 (AID 1065); settings: higher = more signal, COS7 lysate expressing mutant human TOR1A
# [3] = small molecules captured by biotinylated probe aFGF2 – biochemical, small-molecule microarray, fluorescence 635/667, stem cell growth factor project, primary screen (AID 1067); settings: higher = more signal;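 further: measures binding of biotinylated aFGF2 protein to printed compounds on slides; z-score merges feature fluorescence and signal-to-noise across triplicate slides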
# [4] = small molecules captured by biotinylated probe aFGF10 – biochemical, small-molecule microarray, fluorescence 635/667, stem cell growth factor project, primary screen (AID 1071); settings: higher = more signal;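 further: score merges 667 nm spot intensity and signal to noise from triplicate slides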
# [5] = target: Neurogenic locus notch homolog protein 2 (Homo sapiens) (UniProt Q04721); test: small molecules binding Notch2 protein – biochemical, small-molecule microarray, 635 nm fluorescence, stem cell growth factors, primary screen (AID 1073); settings: higher = more signal
# [6] = target: Pro-neuregulin-1, membrane-bound isoform (Homo sapiens) (UniProt Q02297); test: small molecules binding neuregulin-1 protein – biochemical, small-molecule microarray, fluorescence 635/667, psychiatric disease protein project, primary screen (AID 1075); settings: NRG1 binding, 635 nm fluorescence, higher = more signal;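 further: score combines 667 nm spot fluorescence with signal to noise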
# [7] = system: Neuregulin-1 EGF-like domain; test: small molecules binding NRG1 EGF domain – biochemical, small-molecule microarray, 635 nm fluorescence, primary screen (AID 1081); settings: higher = more signal;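 further: binding of the protein to compounds printed on small-molecule microarray slides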
# [8] = FRG1 expression reporter modulators in myotubes – cell-based, C2C12 myotubes, firefly/Renilla luciferase, luminescence, FRG1 inhibition for FSHD, primary screen (AID 1084); settings: FRG1 promoter luciferase, higher = more signal, called active from +8 up or from −8 down
# [9] = small molecules captured by biotinylated probe aFST – biochemical, small-molecule microarray, fluorescence 635/667, stem cell growth factor project, primary screen (AID 1086); settings: higher = more signal;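 further: score merges 667 nm fluorescence with signal-to-noise of each printed compound spot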
# [10] = binders of probe aHhip on microarray, primary screen, stem cell growth factor project, biochemical, small-molecule microarray, fluorescence 635/667 (AID 1087); settings: higher = more signal;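 further: score merges spot fluorescence at 667nm with spot signal to noise ratio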
# [11] = system: PRMT1 (protein arginine N-methyltransferase 1); test: small molecules binding arginine methyltransferase PRMT1 – biochemical, small-molecule microarray, 635 nm fluorescence, primary screen (AID 1088); settings: higher = more signal;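 further: binding of Prmt1 protein to compounds spotted on small-molecule microarray slides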
# [12] = growth effects on S. cerevisiae YJM789 – YJM789 clinical isolate, OD600, 24 h, basal, primary screen (AID 1089); settings: higher = more signal, called active from +8 up or from −8 down;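 further: growth of clinical yeast isolate S. cerevisiae YJM 789 seeded 1000 cells per well; test concentration not given here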
# [13] = S. pombe growth modifiers, basal conditions – strain 972, OD600, 24 h, no modulator, primary screen (AID 1090);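 further: basal condition with compound alone and no growth modifier present; test concentration not given here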; settings: S. pombe 972 growth, higher = more signal, called active from +8 up or from −8 down
# [14] = budding yeast growth modifiers under rapamycin – strain BY4716, OD600, 96 h, primary screen (AID 1091); further: test concentration not given here; settings: S. cerevisiae BY4716 + rapamycin, higher = more signal, called active from +8 up or from −8 down
# [15] = target: Torsin-1A-interacting protein 2 (Homo sapiens) (UniProt Q8NFQ8); test: small molecules binding lysate-expressed LULL1 – cell lysate, human LULL1 lysate, 635/667 nm fluorescence, primary screen (AID 1092); settings: small-molecule microarray, hLULL1 lysate binding, 635 nm fluorescence; higher = more signal;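 further: probe is lysate of COS7 cells overexpressing human LULL1; score merges per-feature 667 nm fluorescence with signal-to-noise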
# [16] = optical density change of DRC41 E. coli – strain DRC41, OD650, 24 h, E. coli filamentation project, primary screen (AID 1093);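 further: MC1000 strain lacking acrAB efflux and sulA so SOS filamentation is blocked; test concentration not given here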; settings: E. coli DRC41 growth, higher = more signal, called active from +8 up or from −8 down
# [17] = probe aLefty2 binding to arrayed compounds – biochemical, biotinylated probe, 635/667 nm fluorescence, primary screen (AID 1094); settings: small-molecule microarray, higher = more signal;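 further: score merges spot fluorescence near 667 nm with spot signal-to-noise ratio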
# [18] = system: Noggin (protein binding on small-molecule microarray); test: small molecules binding Noggin protein – biochemical, 635/667 nm fluorescence, primary screen (AID 1095); settings: 635 nm fluorescence, higher = more signal;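 further: score merges 667 nm feature fluorescence with signal to noise over triplicate slides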
# [19] = target: Neurogenic locus notch homolog protein 3 (Homo sapiens) (UniProt Q9UM47); test: small molecules binding NOTCH3 protein – biochemical, 635/667 nm fluorescence, primary screen (AID 1096); settings: small-molecule microarray, 635 nm fluorescence, higher = more signal
# [20] = probe aEGFR binding to arrayed compounds – biochemical, biotinylated probe, 635/667 nm fluorescence, primary screen (AID 1097); settings: small-molecule microarray, higher = more signal;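 further: probe is a biotinylated anti-EGFR antibody binding compounds printed on slides; score combines fluorescence near 667 nm and signal to noise of each spot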
# Sequence of Pro-neuregulin-1, membrane-bound isoform (Homo sapiens) (Q02297 whole entry, looked up, the tested form may be a part, canonical isoform): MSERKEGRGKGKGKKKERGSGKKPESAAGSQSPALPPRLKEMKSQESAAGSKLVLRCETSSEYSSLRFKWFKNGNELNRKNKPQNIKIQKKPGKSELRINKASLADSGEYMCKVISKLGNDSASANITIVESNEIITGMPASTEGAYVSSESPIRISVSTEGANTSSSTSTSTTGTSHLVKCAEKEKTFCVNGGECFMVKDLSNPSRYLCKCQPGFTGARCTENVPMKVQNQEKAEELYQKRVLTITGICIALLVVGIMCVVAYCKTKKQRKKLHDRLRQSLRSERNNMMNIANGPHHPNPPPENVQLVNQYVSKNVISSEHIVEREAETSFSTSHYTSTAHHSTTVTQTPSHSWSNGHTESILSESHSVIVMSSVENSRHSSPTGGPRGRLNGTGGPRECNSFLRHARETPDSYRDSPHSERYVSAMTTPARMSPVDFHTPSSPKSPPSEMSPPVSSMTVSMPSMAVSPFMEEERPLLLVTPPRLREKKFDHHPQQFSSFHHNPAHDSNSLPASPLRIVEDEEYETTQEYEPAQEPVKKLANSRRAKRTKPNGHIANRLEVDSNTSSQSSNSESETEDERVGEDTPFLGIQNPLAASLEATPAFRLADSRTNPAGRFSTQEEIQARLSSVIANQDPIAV
# Sequence of Neurogenic locus notch homolog protein 3 (Homo sapiens) (Q9UM47 whole entry, looked up): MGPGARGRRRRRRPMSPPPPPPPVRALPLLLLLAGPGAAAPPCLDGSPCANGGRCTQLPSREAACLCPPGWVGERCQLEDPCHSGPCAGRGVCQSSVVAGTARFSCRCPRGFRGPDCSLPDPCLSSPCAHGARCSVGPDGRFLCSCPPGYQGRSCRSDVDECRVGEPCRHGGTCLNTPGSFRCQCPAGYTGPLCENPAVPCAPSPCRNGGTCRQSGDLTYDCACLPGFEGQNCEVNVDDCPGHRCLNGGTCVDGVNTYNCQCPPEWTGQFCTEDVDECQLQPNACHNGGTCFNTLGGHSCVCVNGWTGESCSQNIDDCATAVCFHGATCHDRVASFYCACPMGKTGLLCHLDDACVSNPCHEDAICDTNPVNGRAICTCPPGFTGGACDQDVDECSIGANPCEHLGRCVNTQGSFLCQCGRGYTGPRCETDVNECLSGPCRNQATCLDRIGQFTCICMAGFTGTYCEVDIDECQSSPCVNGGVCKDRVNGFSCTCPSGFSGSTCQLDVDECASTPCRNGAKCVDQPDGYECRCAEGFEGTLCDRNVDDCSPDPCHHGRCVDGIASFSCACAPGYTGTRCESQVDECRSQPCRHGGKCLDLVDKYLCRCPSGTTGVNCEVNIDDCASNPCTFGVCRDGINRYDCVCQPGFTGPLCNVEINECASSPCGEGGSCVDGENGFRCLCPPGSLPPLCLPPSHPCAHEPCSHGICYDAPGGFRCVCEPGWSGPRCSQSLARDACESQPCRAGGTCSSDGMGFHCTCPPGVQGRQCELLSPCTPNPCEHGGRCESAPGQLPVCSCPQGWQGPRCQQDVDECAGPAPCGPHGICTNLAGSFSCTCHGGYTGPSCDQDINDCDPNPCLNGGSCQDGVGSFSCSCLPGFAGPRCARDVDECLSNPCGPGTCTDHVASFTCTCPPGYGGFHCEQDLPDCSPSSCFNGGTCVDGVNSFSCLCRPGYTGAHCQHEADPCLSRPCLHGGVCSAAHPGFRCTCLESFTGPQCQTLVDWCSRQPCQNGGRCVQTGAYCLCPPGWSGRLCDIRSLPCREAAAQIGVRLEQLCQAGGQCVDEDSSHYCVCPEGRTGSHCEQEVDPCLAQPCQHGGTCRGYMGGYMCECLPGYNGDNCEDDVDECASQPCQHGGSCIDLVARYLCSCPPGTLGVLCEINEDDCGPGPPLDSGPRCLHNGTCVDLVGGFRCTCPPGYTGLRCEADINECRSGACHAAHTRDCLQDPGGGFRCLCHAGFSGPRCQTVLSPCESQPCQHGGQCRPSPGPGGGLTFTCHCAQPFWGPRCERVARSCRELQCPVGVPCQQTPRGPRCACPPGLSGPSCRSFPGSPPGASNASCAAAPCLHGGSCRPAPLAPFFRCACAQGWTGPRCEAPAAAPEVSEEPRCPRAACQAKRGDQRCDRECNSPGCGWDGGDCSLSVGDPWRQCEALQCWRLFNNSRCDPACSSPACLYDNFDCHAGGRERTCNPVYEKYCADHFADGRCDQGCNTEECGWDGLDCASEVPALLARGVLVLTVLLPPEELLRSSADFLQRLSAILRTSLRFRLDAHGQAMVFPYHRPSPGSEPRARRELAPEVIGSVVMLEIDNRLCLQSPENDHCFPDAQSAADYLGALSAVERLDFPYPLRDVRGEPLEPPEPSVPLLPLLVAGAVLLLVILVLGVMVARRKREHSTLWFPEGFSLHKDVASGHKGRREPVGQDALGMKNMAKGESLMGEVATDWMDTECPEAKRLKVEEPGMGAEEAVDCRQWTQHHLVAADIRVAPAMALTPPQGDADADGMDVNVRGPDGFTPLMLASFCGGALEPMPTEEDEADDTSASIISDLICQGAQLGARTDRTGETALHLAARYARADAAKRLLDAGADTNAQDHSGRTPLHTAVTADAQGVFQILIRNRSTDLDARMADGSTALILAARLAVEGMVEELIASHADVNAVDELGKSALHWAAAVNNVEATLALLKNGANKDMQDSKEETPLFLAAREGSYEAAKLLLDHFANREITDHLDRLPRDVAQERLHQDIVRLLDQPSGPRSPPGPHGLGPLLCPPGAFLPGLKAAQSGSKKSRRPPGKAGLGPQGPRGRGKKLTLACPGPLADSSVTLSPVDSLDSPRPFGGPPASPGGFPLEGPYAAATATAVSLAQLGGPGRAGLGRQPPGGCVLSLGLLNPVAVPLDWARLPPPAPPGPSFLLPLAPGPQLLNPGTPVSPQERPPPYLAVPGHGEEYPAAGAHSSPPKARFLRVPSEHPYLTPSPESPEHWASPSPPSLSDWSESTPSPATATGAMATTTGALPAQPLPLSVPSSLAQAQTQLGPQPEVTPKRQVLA
# Sequence of Torsin-1A-interacting protein 2 (Homo sapiens) (Q8NFQ8 whole entry, looked up): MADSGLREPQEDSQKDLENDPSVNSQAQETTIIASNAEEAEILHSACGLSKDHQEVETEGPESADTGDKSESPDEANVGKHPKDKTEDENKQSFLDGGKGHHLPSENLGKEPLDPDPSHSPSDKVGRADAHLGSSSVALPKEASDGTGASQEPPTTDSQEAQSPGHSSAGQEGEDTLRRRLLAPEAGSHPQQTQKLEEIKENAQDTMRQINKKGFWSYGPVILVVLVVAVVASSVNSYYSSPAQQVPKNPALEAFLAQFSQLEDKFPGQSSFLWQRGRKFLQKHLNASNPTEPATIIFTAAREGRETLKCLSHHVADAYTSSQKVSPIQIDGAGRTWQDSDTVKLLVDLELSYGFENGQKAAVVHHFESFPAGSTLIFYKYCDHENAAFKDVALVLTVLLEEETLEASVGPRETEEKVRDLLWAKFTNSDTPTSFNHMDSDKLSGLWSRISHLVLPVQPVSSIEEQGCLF
Compound,composite z-score [1],composite z-score [2],composite z-score [3],composite z-score [4],composite z-score [5],composite z-score [6],composite z-score [7],z-score [8],composite z-score [9],composite z-score [10],composite z-score [11],z-score [12],z-score [13],z-score [14],composite z-score [15],z-score [16],composite z-score [17],composite z-score [18],composite z-score [19],composite z-score [20]
COC(=O)[C@H](C)NC(=O)CCC1CC(OC(=O)NCc2ccc3c(c2)OCO3)CC2(CCCC(COC(=O)NCCC(C)C)O2)O1 (stereo not given in full),-0.312,0.255,-0.0837,0.338,0.821,1.14,0.808,1.52 (inactive),0.0929,-0.318,1.55,-0.916 (inactive),-0.031 (inactive),-1.24 (inactive),2.28,0.861 (inactive),-0.166,0.501,0.437,-0.0858
COc1ccc(COC(=O)NN=C2C[C@@H](O)[C@@H](O)[C@@H]3[C@@H]4C(=O)N(C[C@@H]5CCCO5)C(=O)[C@@H]4CC[C@@H]23)cc1,-0.227,0.359,-0.156,0.878,-0.0739,0.393,0.775,-0.913 (inactive),0.0269,-0.117,0.674,0.137 (inactive),0.467 (inactive),-0.389 (inactive),0.486,0.859 (inactive),-0.145,0.585,0.106,-0.1
COC(=O)[C@H](C)NC(=O)CCC1CC(OC(=O)NCc2cccc3ccccc23)CC2(CCCC(COC(=O)NCCc3ccccc3OC)O2)O1 (stereo not given in full),-0.629,0.0902,-0.076,0.612,1.24,1.15,1.21,2.21 (inactive),0.573,0.24,1.37,0.502 (inactive),1.02 (inactive),2.03 (inactive),2.38,0.476 (inactive),-0.0179,1.14,0.817,0.0066
COC(=O)CC=C[C@@H](C)[C@@H](C=NOC(C)CN1CCCCc2nc(C)c(C)cc21)OC (stereo not given in full),-0.0416,2.43,-0.175,-0.425,-0.229,0.33,0.987,0.739 (inactive),0.286,-0.206,1.24,-0.793 (inactive),-0.472 (inactive),-0.906 (inactive),1.24,-0.123 (inactive),-0.0063,0.946,0.234,0.0282
CCOC(=O)[C@H](CC(C)C)NC(=O)CCC1CC(OC(=O)NCc2ccc3c(c2)OCO3)CC2(CCCC(COC(=O)NCCc3ccccc3OC)O2)O1 (stereo not given in full),-0.693,0.309,-0.085,0.554,1.26,0.53,0.978,1.01 (inactive),0.14,-0.15,1.34,-0.156 (inactive),0.249 (inactive),0.947 (inactive),1.99,-0.133 (inactive),-0.136,0.474,1.11,-0.0177
C[C@@H]1CC[C@H]2C(=O)OC(CN3C(=O)c4ccccc4C3=O)CN2[C@H]1c1ccc(Br)cc1 (stereo not given in full),-0.138,1,-0.133,0.0468,0.315,0.48,-0.429,1.11 (inactive),0.362,-0.132,0.658,0.341 (inactive),0.35 (inactive),-0.338 (inactive),1.38,0.725 (inactive),-0.185,-0.263,0.361,-0.0703
COC(=O)[C@@H]1CC[C@H](C)[C@@H](c2ccc(C)cc2)N1C(=O)c1ccc(C=NO[C@@H](C)c2cc(-c3c(C)cc(C)cc3C)no2)cc1,-0.4,0.58,-0.166,0.219,0.239,0.0688,0.38,-1.21 (inactive),0.188,-0.0237,1.05,-0.0984 (inactive),0.358 (inactive),0.612 (inactive),0.919,0.328 (inactive),-0.0727,0.3,0.35,-0.165
CC(=O)OC[C@H]1O[C@H](CC=NOC(C)CN2CCCc3nc(C)c(C)cc32)C=C[C@@H]1OC(C)=O (stereo not given in full),-0.255,0.28,-0.0621,0.677,0.804,-0.188,0.819,0.437 (inactive),0.371,0.0637,1.19,0.489 (inactive),0.483 (inactive),-0.344 (inactive),0.771,1.14 (inactive),0.0961,0.977,1.04,0.0473
CCN(CC)CC(O)CN1CCCCc2nc(C)c(C)cc21 (stereo not given),-0.482,1.04,-0.14,0.456,0.635,-0.164,1.07,-1.2 (inactive),0.101,-0.112,0.357,-1.59 (inactive),-1.34 (inactive),-0.425 (inactive),0.657,-0.0207 (inactive),-0.343,0.454,0.431,-0.0148
C[C@H]1CC[C@@H](C(=O)O)N[C@@H]1c1cccc(N2CCCC2=O)c1,-0.304,0.141,-0.145,0.22,0.408,-0.153,0.17,0.304 (inactive),0.149,0.107,-0.344,0.31 (inactive),0.0026 (inactive),0.374 (inactive),0.283,0.816 (inactive),-0.0873,0.49,0.408,-0.123

# From PubChem BioAssay
